# Results published in PubChem BioAssay (NCI).
# The panel holds about 83,000 compounds, 20% with a hit somewhere; the sample as a whole holds those more often.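 Cell lines were cultured in 96-well plates, exposed to a single compound concentration, and assessed for percent growth 48 hours later.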 A number with no mark means an inactive call. Calls of active or inactive are those of the source. Rule for the calls: active = growth percent below 10; inactive = the rest.
# Assays:
# Assay in all cases: NCI-60 one-dose screen, 48 h (100 = growth as untreated, 0 = no growth, -100 = all killed)
# Settings in all cases: 10 µM unless noted
# NCI-H23 lung = tested on: NCI-H23 lung
# NCI-H226 lung = tested on: NCI-H226 lung
# NCI-H322M lung = tested on: NCI-H322M lung
# HOP-62 NSCLC = tested on: HOP-62 NSCLC
# NCI-H460 lung = tested on: NCI-H460 lung
# HOP-92 NSCLC = tested on: HOP-92 NSCLC
# NCI-H522 lung = tested on: NCI-H522 lung
# A549/ATCC NSCLC = tested on: A549/ATCC NSCLC
# 786-0 renal = tested on: 786-0 renal
# COLO 205 colon = tested on: COLO 205 colon
# DU-145 prostate = tested on: DU-145 prostate
# K-562 leukemia = tested on: K-562 leukemia
# MALME-3M melanoma = tested on: MALME-3M melanoma
# MDA-MB-231 breast = tested on: MDA-MB-231 breast
# RXF 393 renal = tested on: RXF 393 renal
# SF-268 CNS = tested on: SF-268 CNS
# SF-295 CNS = tested on: SF-295 CNS
# SF-539 CNS = tested on: SF-539 CNS
# UACC-257 melanoma = tested on: UACC-257 melanoma
# M14 melanoma = tested on: M14 melanoma
SMILES,growth (NCI-H23 lung) [%],growth (NCI-H226 lung) [%],growth (NCI-H322M lung) [%],growth (HOP-62 NSCLC) [%],growth (NCI-H460 lung) [%],growth (HOP-92 NSCLC),growth (NCI-H522 lung),growth (A549/ATCC NSCLC) [%],growth (786-0 renal),growth (COLO 205 colon) [%],growth (DU-145 prostate) [%],growth (K-562 leukemia),growth (MALME-3M melanoma) [%],growth (MDA-MB-231 breast),growth (RXF 393 renal),growth (SF-268 CNS) [%],growth (SF-295 CNS),growth (SF-539 CNS) [%],growth (UACC-257 melanoma) [%],growth (M14 melanoma)
COc1cc(/C=C/C(=O)c2ccc(Oc3ncnc4ccccc34)cc2)cc(OC)c1OC,80.3,98.5,69.5,81.9,84.5,109%,52.7%,73.1,82.2%,109,21.4,12.1%,98.9,86.5%,84.3%,81.1,86.7%,63.6,93.3,73.8%
COc1cc(NC(C)CCCN2C(=O)c3ccccc3C2=O)c2nc(C)ccc2c1OC (stereo not given),87.9,96.4,76.2,95.1,103,53.5%,82%,94.8,97.5%,99.3,103,66.5%,104,78.3%,96.4%,104,93.5%,99.4,102,99.9%
COc1ccc2c(c1)O/C(=C/c1ccc(OCC(=O)Nc3ccc(S(N)(=O)=O)cc3)cc1)C2=O,100,86.9,97.8,104,101,91.4%,80.7%,88.5,96.7%,114,101,85.7%,111,94.7%,97.2%,94.8,106%,97.7,102,102%
COc1cc(CN(c2ccc(Cl)cc2)C2OC(=O)c3ccccc32)cc(OC)c1OC (stereo not given),77.2,78.9,88.8,44.8,57.4,69.1%,35%,39.7,71%,61.9,83.7,15.8%,64.3,67.1%,82.7%,67.8,71.5%,60.2,74.7,34.8%
COC1=C(OC)C(=O)C=CC1=O,111,107,101,117,118,110%,63.7%,109,103%,99.8,114,7.24% (active),114,101%,114%,109,113%,110,110,116%
Nc1nc(Cl)cc(NCCCCNc2cc(Cl)nc(N)n2)n1,102,109,87.1,107,121,74.3%,83.8%,108,108%,105,104,101%,145,114%,123%,112,121%,96.5,105,117%
COc1cccc(-c2nc3sccn3c2-c2ccnc(NCCNC(=O)c3ccccc3)n2)c1,87.3,79.3,110,111,84.9,77.8%,61.8%,75.3,78.4%,51.8,100,67.5%,26.7,83.5%,86.3%,92.7,85.4%,97.7,69.7,40.1%
O=C(Nc1ccc(-n2cc(-c3ccncc3)c(-c3ccc(O)c(Cl)c3)n2)cc1)c1cc(Cl)cc(Cl)c1,59.2,89.1,50.1,45.5,22.3,42%,22%,35.9,-42.1% (active),91.1,38.9,11.5%,34,-54.1% (active),-80.2% (active),49.4,-11.1% (active),12.8,66.9,-40.4% (active)
O=C(O)c1ccc(-n2cc(/C=N/Nc3ccccc3F)c(-c3ccc(O)cc3)n2)cc1,92.3,95.3,79.1,91.7,101,95.6%,48.3%,86.8,84%,95.9,97,13%,92.7,85.2%,92.6%,78.6,80.5%,85.9,103,73.5%
Cc1ccc2[nH]c3nc4cccnc4c(C)c3c2c1,36.5,77.9,44.4,63.2,11.4,115%,70.3%,74.5,107%,101,102,89.1%,127,37.1%,84.7%,92.3,99.9%,76.2,112,103%
COc1ccccc1P(c1ccccc1OC)c1ccccc1OC,250,105,87.5,113,94.8,70%,92.4%,82.2,106%,87.1,109,107%,104,101%,102%,109,97.3%,101,78.1,101%
CC(C)(C)C(=O)Nc1nc2c(s1)CCc1ccn(S(=O)(=O)c3ccccc3)c1-2,82.5,92.4,83.3,93.4,96.2,96.2%,66.7%,76.6,81.8%,112,99.1,69%,99.6,95.8%,116%,89.5,91.7%,99.4,95,96.1%
O=C(Nc1ccc(-n2ccc3c(NC(=O)c4ccccc4)ncnc32)cc1)c1cccc(C(F)(F)F)c1,80.6,70.8,62.9,71.5,10.2,81.2%,45.4%,32.7,56.2%,51.9,35.1,28.7%,77.3,51.5%,43.9%,38.9,33.2%,35.5,60.8,30.9%
COc1ccc(C(=O)NC(=O)Nc2ccc3c(c2)NC(=O)/C3=C\c2[nH]c(C)c(C(=O)O)c2C)cc1,18.1,83.9,94.2,96.2,100,-1.09% (active),7.54% (active),98,16.8%,88.1,71.1,79.3%,41.9,86.8%,49.1%,61.4,105%,72.9,107,90.5%
Nc1nc(-c2cc3c(cc2Cl)NC(=O)/C3=C/c2ccc(Cl)cc2)cs1,49.1,72.3,59.7,63,53.1,17.8%,17.3%,64.5,43.7%,61.7,64.6,5.83% (active),56.2,2.9% (active),51.6%,44.7,60.5%,62.3,73.5,28.7%
COc1cc2c(cc1OC)-c1c(oc3c4c(ccc3c1=O)OC(C)(C)C=C4)CO2,45.6,89.3,86.2,59.6,77.1,90.2%,56.7%,71.3,76.6%,113,90.9,39.9%,93.2,81.5%,96.9%,79.4,51.7%,83.5,54.8,83.1%
